In all, about 8,300 sequences were measured (“log2 fold change of degron read counts, EGFP-low vs EGFP+ sorted cells (limma voom), compound-induced degradation”: median about -1.1, highest 2% from about 3.2 on). This is one part of a sample in which the highest values are shown more often than they occur.
T1: CRBN, Q96SW2
T1 chain: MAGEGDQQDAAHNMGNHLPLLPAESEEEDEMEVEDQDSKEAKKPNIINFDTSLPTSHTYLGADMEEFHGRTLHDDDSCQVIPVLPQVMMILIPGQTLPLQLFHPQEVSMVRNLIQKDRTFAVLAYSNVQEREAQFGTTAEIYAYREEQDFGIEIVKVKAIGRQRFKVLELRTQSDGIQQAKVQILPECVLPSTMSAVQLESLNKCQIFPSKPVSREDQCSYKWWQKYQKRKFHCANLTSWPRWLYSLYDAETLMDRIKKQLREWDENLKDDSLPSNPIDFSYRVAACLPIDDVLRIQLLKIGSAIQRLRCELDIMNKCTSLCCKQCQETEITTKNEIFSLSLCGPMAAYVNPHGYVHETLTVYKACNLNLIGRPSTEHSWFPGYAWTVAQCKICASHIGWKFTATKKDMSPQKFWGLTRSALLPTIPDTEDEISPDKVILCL

B1: 46F_47T_49E_50I_52G_53R_54V_55F_67L_, Q9UKT9 (peptide)
chain: FTCEICGRVFTQKGNLLRHIKL
B2: 46F_47R_49P_50I_52G_53R_54L_55F_67L_, Q9UKT9 (peptide)
chain: FRCPICGRLFTQKGNLLRHIKL
B3: 46F_47D_49P_50I_52G_53R_54M_55F_67L_, Q9UKT9 (peptide)
chain: FDCPICGRMFTQKGNLLRHIKL
B4: 46F_47R_49N_50Q_52G_53H_54R_55F_67L_, Q9UKT9 (peptide)
chain: FRCNQCGHRFTQKGNLLRHIKL
B5: 46F_47A_49E_50V_52G_53A_54C_55F_67L_, Q9UKT9 (peptide)
chain: FACEVCGACFTQKGNLLRHIKL
B6: 46F_47K_49E_50V_52G_53A_54C_55F_67L_, Q9UKT9 (peptide)
chain: FKCEVCGACFTQKGNLLRHIKL
B7: 46F_47F_49E_50V_52G_53A_54C_55F_67L_, Q9UKT9 (peptide)
chain: FFCEVCGACFTQKGNLLRHIKL
B8: 46F_47W_49E_50V_52G_53A_54C_55F_67L_, Q9UKT9 (peptide)
chain: FWCEVCGACFTQKGNLLRHIKL
B9: 46F_47E_49E_50V_52G_53A_54C_55F_67L_, Q9UKT9 (peptide)
chain: FECEVCGACFTQKGNLLRHIKL
B10: 46F_47N_49E_50V_52G_53A_54C_55F_67L_, Q9UKT9 (peptide)
chain: FNCEVCGACFTQKGNLLRHIKL
B11: 46F_47H_49E_50V_52G_53A_54C_55F_67L_, Q9UKT9 (peptide)
chain: FHCEVCGACFTQKGNLLRHIKL
B12: 46F_47G_49E_50V_52G_53A_54C_55F_67L_, Q9UKT9 (peptide)
chain: FGCEVCGACFTQKGNLLRHIKL
B13: 46F_47C_49E_50V_52G_53A_54C_55F_67L_, Q9UKT9 (peptide)
chain: FCCEVCGACFTQKGNLLRHIKL
B14: 46F_47D_49E_50V_52G_53A_54C_55F_67L_, Q9UKT9 (peptide)
chain: FDCEVCGACFTQKGNLLRHIKL
B15: 46L_47E_49N_50Q_52G_53F_54W_55C_67L_, Q9UKT9 (peptide)
chain: LECNQCGFWCTQKGNLLRHIKL
B16: 46F_47Y_49D_50I_52G_53A_54V_55F_67L_, Q9UKT9 (peptide)
chain: FYCDICGAVFTQKGNLLRHIKL
B17: 46F_47C_49N_50Q_52G_53R_54T_55F_67L_, Q9UKT9 (peptide)
chain: FCCNQCGRTFTQKGNLLRHIKL
B18: 46F_47K_49N_50Q_52G_53R_54H_55F_67L_, Q9UKT9 (peptide)
chain: FKCNQCGRHFTQKGNLLRHIKL
B19: 46F_47I_49E_50I_52G_53A_54F_55F_67L_, Q9UKT9 (peptide)
chain: FICEICGAFFTQKGNLLRHIKL
B20: 46F_47E_49S_50V_52G_53H_54C_55F_67L_, Q9UKT9 (peptide)
chain: FECSVCGHCFTQKGNLLRHIKL
B21: 46F_47C_49N_50V_52G_53A_54V_55F_67L_, Q9UKT9 (peptide)
chain: FCCNVCGAVFTQKGNLLRHIKL
B22: 46F_47V_49N_50Q_52G_53H_54Y_55F_67L_, Q9UKT9 (peptide)
chain: FVCNQCGHYFTQKGNLLRHIKL
B23: 46F_47F_49N_50Q_52G_53H_54D_55F_67L_, Q9UKT9 (peptide)
chain: FFCNQCGHDFTQKGNLLRHIKL
B24: 46F_47M_49E_50V_52G_53A_54C_55F_67L_, Q9UKT9 (peptide)
chain: FMCEVCGACFTQKGNLLRHIKL
B25: 46F_47V_49E_50V_52G_53A_54C_55F_67L_, Q9UKT9 (peptide)
chain: FVCEVCGACFTQKGNLLRHIKL
B26: 46F_47L_49E_50V_52G_53A_54C_55F_67L_, Q9UKT9 (peptide)
chain: FLCEVCGACFTQKGNLLRHIKL
B27: 46F_47Q_49E_50V_52G_53A_54C_55F_67L_, Q9UKT9 (peptide)
chain: FQCEVCGACFTQKGNLLRHIKL
B28: 46F_47Y_49E_50V_52G_53A_54C_55F_67L_, Q9UKT9 (peptide)
chain: FYCEVCGACFTQKGNLLRHIKL
B29: 46F_47I_49E_50V_52G_53A_54C_55F_67L_, Q9UKT9 (peptide)
chain: FICEVCGACFTQKGNLLRHIKL
B30: 46F_47S_49E_50V_52G_53A_54C_55F_67L_, Q9UKT9 (peptide)
chain: FSCEVCGACFTQKGNLLRHIKL
B31: 46F_47T_49E_50V_52G_53A_54C_55F_67L_, Q9UKT9 (peptide)
chain: FTCEVCGACFTQKGNLLRHIKL
B32: 46F_47R_49E_50V_52G_53A_54C_55F_67L_, Q9UKT9 (peptide)
chain: FRCEVCGACFTQKGNLLRHIKL

Target: T1, CRBN, Q96SW2
Assay: log2 fold change of degron read counts, EGFP-low vs EGFP+ sorted cells (limma voom), compound-induced degradation; higher = more compound-induced degradation of the degron-EGFP fusion; degrons are variants of IKZF1/3 zinc finger 2; compound dose not given here
Conditions: Jurkat, 18 h
[1] = compound: compound 19 (5-tert-butyl-thalidomide)
[2] = compound: compound 22 (5-morpholino-thalidomide)
[3] = compound: compound 33 (diphenyl IMiD analogue)
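Also: pooled lentiviral library of zinc finger degron-EGFP fusions in mCherry-positive Jurkat cells, FACS-sorted after compound exposure, with degron abundance counted by next-generation sequencing.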

Row | Sequence | log2 fold change of degron read counts [1] | log2 fold change of degron read counts [2] | log2 fold change of degron read counts [3] | log2 fold change of degron read counts (compound: thalidomide)
1 | B1 | -2.27 | -1.55 | -0.702 | -0.137
2 | B2 | -1.83 | -0.827 | 0.758 | 0.687
3 | B3 | -0.392 | -0.463 | 1.09 | 1.7
4 | B4 | -2.19 | -2.67 | -2.63 | -2.17
5 | B5 | 3.76 | 2.16 | 1.45 | 0.401
6 | B6 | -0.0189 | -2.37 | -2.27 | -0.751
7 | B7 | 3.55 | 3.51 | 2.56 | 1.24
8 | B8 | 3.64 | 3.77 | 2.8 | 1.25
9 | B9 | 0.0523 | -1.58 | 1.91 | 2.18
10 | B10 | 2.1 | 0.177 | 0.1 | -0.55
11 | B11 | 2.22 | 2.25 | 1.49 | 0.274
12 | B12 | 3.58 | 2.6 | 1.86 | 0.497
13 | B13 | 2.54 | 2.27 | 2.88 | 2.26
14 | B14 | 0.736 | -1.47 | 0.552 | -0.0895
15 | B15 | -1.99 | -1.69 | -1.79 | -1.63
16 | B16 | 2.92 | 2.45 | 1.34 | -1.18

Row | Sequence | log2 fold change of degron read counts [1] | log2 fold change of degron read counts [2] | log2 fold change of degron read counts [3] | log2 fold change of degron read counts (compound: thalidomide)
17 | B17 | -2.96 | -2.98 | -2.8 | -2.49
18 | B18 | -2.42 | -3.25 | -2.92 | -2.39
19 | B19 | -1.14 | 0.177 | 1.46 | 0.874
20 | B20 | -2.85 | -3.1 | -2.83 | -3.04
21 | B21 | -1.07 | -0.182 | 1.49 | -0.139
22 | B22 | -3.08 | -3.34 | -2.73 | -2.44
23 | B23 | -3.06 | -4.05 | -2.94 | -2.8
24 | B24 | -0.094 | 0.00255 | 2.45 | 1.45
25 | B25 | -0.0594 | 1.78 | 2.4 | 2.7
26 | B26 | 0.437 | -0.686 | 1.57 | 1.59
27 | B27 | 0.807 | 2.69 | 2.23 | 3.69
28 | B28 | 3.74 | 3.85 | 3.1 | 1.37
29 | B29 | -0.743 | 2.1 | 2.52 | 2.75
30 | B30 | 3.26 | 2.28 | 2.54 | 1.34
31 | B31 | 1.37 | 2.52 | 2.51 | 2.66
32 | B32 | -0.334 | -0.2 | 1.72 | 1.5

From the supplement of paper PMC12645437, “Orthogonal IMiD-Degron Pairs Induce Selective Protein Degradation in Cells” (ACS Chemical Biology, 2025)
